# Experimental data taken from ChEMBL document CHEMBL1961873, “Compounds: GSK PKIS; Assays: Nanosyn kinase panel” (2012).
# Key:
# [1] = target: Sphingosine kinase 1 (Homo sapiens) (UniProt Q9NYA1); conditions: at 1 µM;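 note: mean SPHK1 inhibition value reported from the GSK PKIS kinase panel screen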
# [2] = target: T1, Sphingosine kinase 2 (Homo sapiens) (UniProt Q9NRA0); conditions: at 0.1 µM
# T1 sequence (whole entry): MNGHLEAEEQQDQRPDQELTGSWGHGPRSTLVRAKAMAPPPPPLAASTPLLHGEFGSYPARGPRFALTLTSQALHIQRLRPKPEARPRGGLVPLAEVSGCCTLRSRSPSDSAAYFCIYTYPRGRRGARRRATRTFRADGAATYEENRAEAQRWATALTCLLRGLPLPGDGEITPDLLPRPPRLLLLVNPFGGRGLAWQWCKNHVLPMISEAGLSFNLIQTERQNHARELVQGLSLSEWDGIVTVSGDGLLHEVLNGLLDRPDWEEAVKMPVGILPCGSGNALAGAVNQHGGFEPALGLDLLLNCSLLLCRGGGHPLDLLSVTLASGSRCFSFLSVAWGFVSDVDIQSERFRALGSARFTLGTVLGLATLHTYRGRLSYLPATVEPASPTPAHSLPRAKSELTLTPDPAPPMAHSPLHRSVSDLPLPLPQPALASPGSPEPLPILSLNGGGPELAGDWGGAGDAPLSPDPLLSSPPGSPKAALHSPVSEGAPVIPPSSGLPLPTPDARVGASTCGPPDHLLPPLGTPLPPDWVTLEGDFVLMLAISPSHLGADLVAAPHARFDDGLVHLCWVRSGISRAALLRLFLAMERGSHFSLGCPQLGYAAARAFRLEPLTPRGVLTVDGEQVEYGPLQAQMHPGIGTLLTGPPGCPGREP
# [3] = target: T1, Sphingosine kinase 2 (Homo sapiens); conditions: at 1 µM
# [4] = target: Casein kinase II subunit alpha (Homo sapiens) (UniProt P68400); conditions: at 0.1 µM
# Chain of Casein kinase II subunit alpha (Homo sapiens) (P68400 whole entry, looked up): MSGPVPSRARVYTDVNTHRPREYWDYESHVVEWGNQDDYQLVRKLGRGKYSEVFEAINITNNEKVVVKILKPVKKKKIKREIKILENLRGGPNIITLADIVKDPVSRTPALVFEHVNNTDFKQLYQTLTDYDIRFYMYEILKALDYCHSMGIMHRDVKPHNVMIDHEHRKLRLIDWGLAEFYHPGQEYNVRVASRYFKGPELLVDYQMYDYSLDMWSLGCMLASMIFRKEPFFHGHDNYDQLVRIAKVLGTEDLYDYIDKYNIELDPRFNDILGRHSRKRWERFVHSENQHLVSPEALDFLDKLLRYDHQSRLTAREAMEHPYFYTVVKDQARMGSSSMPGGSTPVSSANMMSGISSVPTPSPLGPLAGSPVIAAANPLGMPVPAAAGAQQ
# [5] = target: Casein kinase II subunit alpha (Homo sapiens) (UniProt P68400); conditions: at 1 µM
# [6] = target: T2, Inhibitor of nuclear factor kappa-B kinase subunit alpha (Homo sapiens) (UniProt O15111); conditions: at 0.1 µM
# T2 sequence (whole entry): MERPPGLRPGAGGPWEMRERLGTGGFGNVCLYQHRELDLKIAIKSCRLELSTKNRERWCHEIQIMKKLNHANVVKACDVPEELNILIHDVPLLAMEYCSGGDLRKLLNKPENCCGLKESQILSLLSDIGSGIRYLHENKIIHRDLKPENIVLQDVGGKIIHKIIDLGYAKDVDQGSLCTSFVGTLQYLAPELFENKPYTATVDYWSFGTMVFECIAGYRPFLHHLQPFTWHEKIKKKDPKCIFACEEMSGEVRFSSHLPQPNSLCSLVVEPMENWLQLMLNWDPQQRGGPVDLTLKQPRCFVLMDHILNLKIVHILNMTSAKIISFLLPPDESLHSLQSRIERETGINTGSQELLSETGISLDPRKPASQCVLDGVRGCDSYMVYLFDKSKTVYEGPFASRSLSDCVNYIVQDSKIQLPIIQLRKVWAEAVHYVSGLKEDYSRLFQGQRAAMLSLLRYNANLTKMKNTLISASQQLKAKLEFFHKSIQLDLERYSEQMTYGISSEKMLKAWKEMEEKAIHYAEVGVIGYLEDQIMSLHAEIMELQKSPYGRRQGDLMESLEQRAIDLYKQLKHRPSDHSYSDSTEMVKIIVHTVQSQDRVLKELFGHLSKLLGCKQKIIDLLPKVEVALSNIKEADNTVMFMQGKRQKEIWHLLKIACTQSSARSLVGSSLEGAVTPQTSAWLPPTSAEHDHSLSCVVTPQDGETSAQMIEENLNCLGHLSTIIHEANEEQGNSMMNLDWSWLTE
# [7] = target: T2, Inhibitor of nuclear factor kappa-B kinase subunit alpha (Homo sapiens); conditions: at 1 µM
# [8] = target: T3, Inhibitor of nuclear factor kappa-B kinase subunit beta (Homo sapiens) (UniProt O14920); conditions: at 0.1 µM
# T3 sequence (whole entry): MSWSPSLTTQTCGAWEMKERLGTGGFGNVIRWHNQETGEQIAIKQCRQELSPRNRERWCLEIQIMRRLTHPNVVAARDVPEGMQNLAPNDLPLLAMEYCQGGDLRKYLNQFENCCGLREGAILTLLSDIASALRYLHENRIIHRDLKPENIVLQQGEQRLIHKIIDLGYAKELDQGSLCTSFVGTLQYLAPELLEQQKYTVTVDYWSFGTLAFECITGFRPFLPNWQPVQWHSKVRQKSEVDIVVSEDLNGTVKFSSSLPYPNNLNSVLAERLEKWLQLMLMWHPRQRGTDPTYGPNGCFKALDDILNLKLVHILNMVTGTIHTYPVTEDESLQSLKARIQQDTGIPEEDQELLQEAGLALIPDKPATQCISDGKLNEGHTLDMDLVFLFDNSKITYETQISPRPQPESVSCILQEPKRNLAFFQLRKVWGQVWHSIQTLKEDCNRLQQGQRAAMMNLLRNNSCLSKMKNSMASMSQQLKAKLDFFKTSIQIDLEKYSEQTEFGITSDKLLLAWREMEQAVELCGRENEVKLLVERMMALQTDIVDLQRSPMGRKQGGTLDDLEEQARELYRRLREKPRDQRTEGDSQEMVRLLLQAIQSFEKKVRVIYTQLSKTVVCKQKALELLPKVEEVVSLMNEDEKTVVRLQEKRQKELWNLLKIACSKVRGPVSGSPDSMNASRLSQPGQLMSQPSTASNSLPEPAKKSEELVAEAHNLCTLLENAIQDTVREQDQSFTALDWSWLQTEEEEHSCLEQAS
# [9] = target: T3, Inhibitor of nuclear factor kappa-B kinase subunit beta (Homo sapiens); conditions: at 1 µM
# [10] = target: T4, Inhibitor of nuclear factor kappa-B kinase subunit epsilon (Homo sapiens) (UniProt Q14164); conditions: at 0.1 µM
# T4 sequence (whole entry): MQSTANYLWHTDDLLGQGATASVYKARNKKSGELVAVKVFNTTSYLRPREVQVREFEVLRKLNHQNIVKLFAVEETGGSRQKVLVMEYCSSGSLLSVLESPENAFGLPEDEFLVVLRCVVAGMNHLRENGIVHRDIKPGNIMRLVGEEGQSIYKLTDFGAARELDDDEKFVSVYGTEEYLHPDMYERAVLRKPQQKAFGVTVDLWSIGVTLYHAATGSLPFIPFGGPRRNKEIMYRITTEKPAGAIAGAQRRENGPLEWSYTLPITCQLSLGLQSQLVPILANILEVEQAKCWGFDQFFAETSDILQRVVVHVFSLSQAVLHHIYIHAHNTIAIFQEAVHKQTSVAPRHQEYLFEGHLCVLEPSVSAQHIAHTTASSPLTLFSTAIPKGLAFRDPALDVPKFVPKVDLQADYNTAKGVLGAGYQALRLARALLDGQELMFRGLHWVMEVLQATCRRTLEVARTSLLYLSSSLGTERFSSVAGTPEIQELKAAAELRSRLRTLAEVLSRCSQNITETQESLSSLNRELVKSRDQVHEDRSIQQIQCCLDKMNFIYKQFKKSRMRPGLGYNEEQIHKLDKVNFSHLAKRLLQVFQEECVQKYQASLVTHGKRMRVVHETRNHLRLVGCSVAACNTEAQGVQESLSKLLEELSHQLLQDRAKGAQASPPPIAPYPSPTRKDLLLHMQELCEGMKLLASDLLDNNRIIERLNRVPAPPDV
# [11] = target: T4, Inhibitor of nuclear factor kappa-B kinase subunit epsilon (Homo sapiens); conditions: at 1 µM
# [12] = target: T5, Serine/threonine-protein kinase Nek1 (Homo sapiens) (UniProt Q96PY6); conditions: at 0.1 µM
# T5 sequence (whole entry): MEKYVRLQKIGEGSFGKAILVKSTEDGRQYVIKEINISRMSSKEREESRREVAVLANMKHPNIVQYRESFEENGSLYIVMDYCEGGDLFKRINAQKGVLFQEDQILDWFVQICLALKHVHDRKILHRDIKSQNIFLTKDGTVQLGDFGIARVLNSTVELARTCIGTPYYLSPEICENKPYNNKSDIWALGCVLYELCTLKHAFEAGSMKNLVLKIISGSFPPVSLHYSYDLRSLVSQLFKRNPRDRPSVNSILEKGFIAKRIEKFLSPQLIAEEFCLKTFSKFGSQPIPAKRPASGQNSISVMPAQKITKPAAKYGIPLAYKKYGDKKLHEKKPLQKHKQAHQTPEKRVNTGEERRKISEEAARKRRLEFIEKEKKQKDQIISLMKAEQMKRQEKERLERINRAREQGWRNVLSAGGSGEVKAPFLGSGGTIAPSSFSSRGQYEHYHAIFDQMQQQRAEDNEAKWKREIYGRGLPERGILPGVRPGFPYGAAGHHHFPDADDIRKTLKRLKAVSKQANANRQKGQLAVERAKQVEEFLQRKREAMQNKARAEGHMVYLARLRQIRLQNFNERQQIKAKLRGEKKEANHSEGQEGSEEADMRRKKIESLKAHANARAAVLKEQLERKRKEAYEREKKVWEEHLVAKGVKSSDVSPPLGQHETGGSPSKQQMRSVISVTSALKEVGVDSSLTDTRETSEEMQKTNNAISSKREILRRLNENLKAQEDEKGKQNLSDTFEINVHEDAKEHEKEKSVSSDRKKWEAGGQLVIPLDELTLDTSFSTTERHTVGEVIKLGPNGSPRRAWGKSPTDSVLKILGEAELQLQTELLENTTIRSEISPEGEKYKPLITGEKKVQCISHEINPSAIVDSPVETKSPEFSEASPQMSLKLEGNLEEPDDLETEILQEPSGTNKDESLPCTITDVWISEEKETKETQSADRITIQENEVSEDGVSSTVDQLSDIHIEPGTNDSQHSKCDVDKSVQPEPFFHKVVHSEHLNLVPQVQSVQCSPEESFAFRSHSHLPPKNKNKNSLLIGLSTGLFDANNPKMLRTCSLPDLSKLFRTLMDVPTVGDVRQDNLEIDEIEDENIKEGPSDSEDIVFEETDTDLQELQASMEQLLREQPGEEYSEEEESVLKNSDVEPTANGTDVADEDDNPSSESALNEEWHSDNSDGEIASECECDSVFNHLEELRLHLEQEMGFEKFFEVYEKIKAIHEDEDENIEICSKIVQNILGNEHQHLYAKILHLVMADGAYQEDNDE
# [13] = target: T5, Serine/threonine-protein kinase Nek1 (Homo sapiens); conditions: at 1 µM
# [14] = target: T6, Serine/threonine-protein kinase Nek2 (Homo sapiens) (UniProt P51955); conditions: at 0.1 µM
# T6 sequence (whole entry): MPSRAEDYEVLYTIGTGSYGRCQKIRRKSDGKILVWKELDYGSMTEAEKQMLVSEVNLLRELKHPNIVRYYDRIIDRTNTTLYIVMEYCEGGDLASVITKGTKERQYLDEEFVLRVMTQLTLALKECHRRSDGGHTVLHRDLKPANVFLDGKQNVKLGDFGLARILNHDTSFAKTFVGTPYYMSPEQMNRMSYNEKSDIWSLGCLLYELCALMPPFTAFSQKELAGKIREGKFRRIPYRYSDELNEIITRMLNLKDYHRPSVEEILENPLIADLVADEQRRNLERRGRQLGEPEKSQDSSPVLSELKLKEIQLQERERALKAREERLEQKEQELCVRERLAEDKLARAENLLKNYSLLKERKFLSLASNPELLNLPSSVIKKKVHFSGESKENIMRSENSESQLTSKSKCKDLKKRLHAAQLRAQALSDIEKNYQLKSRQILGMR
# [15] = target: T6, Serine/threonine-protein kinase Nek2 (Homo sapiens); conditions: at 1 µM
# [16] = target: Serine/threonine-protein kinase Nek6 (Homo sapiens) (UniProt Q9HC98); conditions: at 0.1 µM
# Chain of Serine/threonine-protein kinase Nek6 (Homo sapiens) (Q9HC98 whole entry): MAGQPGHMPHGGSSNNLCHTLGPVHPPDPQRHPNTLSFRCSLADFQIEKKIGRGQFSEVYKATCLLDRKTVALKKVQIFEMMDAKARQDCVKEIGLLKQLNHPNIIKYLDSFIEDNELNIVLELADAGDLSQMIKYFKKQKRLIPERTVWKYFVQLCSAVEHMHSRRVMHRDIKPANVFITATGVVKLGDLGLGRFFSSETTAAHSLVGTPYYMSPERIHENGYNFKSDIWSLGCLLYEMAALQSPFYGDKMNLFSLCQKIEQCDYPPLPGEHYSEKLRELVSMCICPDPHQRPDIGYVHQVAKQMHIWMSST
# [17] = target: Serine/threonine-protein kinase Nek6 (Homo sapiens) (UniProt Q9HC98); conditions: at 1 µM
# [18] = target: Serine/threonine-protein kinase Nek7 (Homo sapiens) (UniProt Q8TDX7); conditions: at 0.1 µM
# Chain of Serine/threonine-protein kinase Nek7 (Homo sapiens) (Q8TDX7 whole entry, looked up): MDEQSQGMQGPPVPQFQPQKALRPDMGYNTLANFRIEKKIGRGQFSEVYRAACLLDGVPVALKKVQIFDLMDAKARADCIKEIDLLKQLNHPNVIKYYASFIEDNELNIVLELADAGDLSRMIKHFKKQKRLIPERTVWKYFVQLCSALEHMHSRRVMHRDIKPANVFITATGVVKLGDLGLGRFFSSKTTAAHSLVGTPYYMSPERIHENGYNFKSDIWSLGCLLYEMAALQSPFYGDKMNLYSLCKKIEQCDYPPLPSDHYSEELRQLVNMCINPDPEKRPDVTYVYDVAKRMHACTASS
# [19] = target: Serine/threonine-protein kinase Nek7 (Homo sapiens) (UniProt Q8TDX7); conditions: at 1 µM
# [20] = target: T7, Serine/threonine-protein kinase Nek9 (Homo sapiens) (UniProt Q8TD19); conditions: at 0.1 µM;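 note: reported value is the mean percent inhibition of NEK9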
# T7 sequence (whole entry): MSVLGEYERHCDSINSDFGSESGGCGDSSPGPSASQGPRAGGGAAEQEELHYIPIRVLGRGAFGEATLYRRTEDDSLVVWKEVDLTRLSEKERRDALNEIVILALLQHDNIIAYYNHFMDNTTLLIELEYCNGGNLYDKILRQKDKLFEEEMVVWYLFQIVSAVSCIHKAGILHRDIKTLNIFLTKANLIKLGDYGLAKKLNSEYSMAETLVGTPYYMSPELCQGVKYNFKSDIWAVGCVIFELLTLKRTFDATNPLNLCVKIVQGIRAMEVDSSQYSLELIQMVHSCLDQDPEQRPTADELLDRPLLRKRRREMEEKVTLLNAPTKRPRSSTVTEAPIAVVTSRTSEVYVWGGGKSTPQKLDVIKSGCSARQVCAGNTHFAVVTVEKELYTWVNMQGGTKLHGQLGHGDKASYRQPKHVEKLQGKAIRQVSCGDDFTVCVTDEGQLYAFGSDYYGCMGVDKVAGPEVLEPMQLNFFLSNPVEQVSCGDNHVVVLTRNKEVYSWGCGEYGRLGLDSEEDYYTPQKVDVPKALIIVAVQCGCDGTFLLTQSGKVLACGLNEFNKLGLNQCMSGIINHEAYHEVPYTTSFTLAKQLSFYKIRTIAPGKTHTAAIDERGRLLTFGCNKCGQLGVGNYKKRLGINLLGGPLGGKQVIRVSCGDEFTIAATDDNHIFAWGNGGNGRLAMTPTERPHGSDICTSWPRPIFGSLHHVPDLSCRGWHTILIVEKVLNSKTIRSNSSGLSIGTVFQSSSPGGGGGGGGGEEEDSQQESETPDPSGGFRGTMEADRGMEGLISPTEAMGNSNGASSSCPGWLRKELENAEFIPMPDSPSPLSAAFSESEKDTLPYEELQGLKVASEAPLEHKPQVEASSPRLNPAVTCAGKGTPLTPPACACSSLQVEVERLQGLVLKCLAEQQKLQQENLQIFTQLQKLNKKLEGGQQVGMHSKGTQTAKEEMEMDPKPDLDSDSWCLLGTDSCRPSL
# Chain of Sphingosine kinase 1 (Homo sapiens) (Q9NYA1 whole entry): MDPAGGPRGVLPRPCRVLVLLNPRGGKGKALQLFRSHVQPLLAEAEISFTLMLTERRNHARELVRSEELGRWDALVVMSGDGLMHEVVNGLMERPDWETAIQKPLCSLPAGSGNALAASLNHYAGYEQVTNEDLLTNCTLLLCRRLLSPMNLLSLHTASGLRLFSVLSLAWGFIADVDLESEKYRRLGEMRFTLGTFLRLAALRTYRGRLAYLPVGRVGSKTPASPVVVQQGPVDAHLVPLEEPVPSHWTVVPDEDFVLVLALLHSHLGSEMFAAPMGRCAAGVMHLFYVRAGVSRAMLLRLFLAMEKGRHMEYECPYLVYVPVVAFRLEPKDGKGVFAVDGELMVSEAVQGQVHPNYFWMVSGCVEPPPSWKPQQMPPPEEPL
smiles,measurement,setting,value
COc1ccc(COc2ccc(Cc3cnc(N)nc3N)cc2OC)cc1,inhibition,[1],-2.38%
same,inhibition,[2],0.09%
same,inhibition,[3],-0.88%
same,inhibition,[4],-2.39%
same,inhibition,[5],-8.59%
same,inhibition,[6],2.25%
same,inhibition,[7],-7.71%
same,inhibition,[8],-1.1%
same,inhibition,[9],-1.34%
same,inhibition,[10],-1.79%
same,inhibition,[11],-2.21%
same,inhibition,[12],1.41%
same,inhibition,[13],1.56%
same,inhibition,[14],-0.14%
same,inhibition,[15],-1.4%
same,inhibition,[16],-0.54%
same,inhibition,[17],-3.71%
same,inhibition,[18],2.81%
same,inhibition,[19],1.75%
same,inhibition,[20],0.22%
